Our source for the growth values is PubChem BioAssay (NCI).

Compounds without any hit were thinned out: in the full panel of roughly 83,000, 20% have a hit.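 Single-concentration screen, 48 h exposure, 96-well plates. Endpoint: percent growth. Below 10 = active.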 Values without a mark were called inactive. Calls of active or inactive are those of the source.

Among the test systems are RPMI-8226 leukemia; OVCAR-8 ovarian; OVCAR-5 ovarian; OVCAR-4 ovarian; SK-OV-3 ovarian; IGROV1 ovarian; OVCAR-3 ovarian; HS 578T breast; NCI/ADR-RES ovarian; T-47D breast; BT-549 breast; MDA-MB-435 melanoma; SW-620 colon; MCF7 breast; HCT-116 colon; HCC-2998 colon; KM12 colon.
Experiment in all cases: NCI-60 one-dose screen, 48 h (100 = growth as untreated, 0 = no growth, -100 = all killed)
Common to all, as to conditions: 10 µM

Take `COc1ccccc1CNCCCN1C(=O)c2ccc3c4c(ccc(c24)C1=O)C(=O)N(CCCN)C3=O`: the growth in the experiment on RPMI-8226 leukemia was -13.6% (active); with OVCAR-8 ovarian it was -24.2% (active); in the experiment on OVCAR-5 ovarian, -29.7% (active); in the experiment with OVCAR-4 ovarian it was -67.1% (active); with SK-OV-3 ovarian it was 27.3%; in the experiment on IGROV1 ovarian it was -52.7% (active). The growth in the experiment on OVCAR-3 ovarian is -27.8% (active); in the experiment with HS 578T breast, -13% (active); with NCI/ADR-RES ovarian, 59.4%; with T-47D breast, -42.6% (active); with BT-549 breast it was -43.4% (active); in the experiment with MDA-MB-435 melanoma, -88.3% (active). For the same compound, the growth in the experiment on SW-620 colon is -69.8% (active); in the experiment with MCF7 breast, -29.4% (active); in the experiment with HCT-116 colon, -4.19% (active); with HCC-2998 colon it was -56.8% (active); in the experiment with KM12 colon it was 4.38% (active).

As to `CCN(CC)CCOc1nc2ccccc2c2c1-c1ccc(OC)cc1C2=O`, the growth with RPMI-8226 leukemia is -14.3% (active); in the experiment with OVCAR-8 ovarian, 6.78% (active); in the experiment on OVCAR-5 ovarian it was 25.8%; in the experiment on OVCAR-4 ovarian, 6.09% (active); in the experiment with SK-OV-3 ovarian, 43.5%; in the experiment on IGROV1 ovarian, -37.9% (active). For the same compound, the growth is -18.6% (active) in the experiment on OVCAR-3 ovarian; 1.77% (active) in the experiment with HS 578T breast; -12.8% (active) with NCI/ADR-RES ovarian; 47.1% with T-47D breast; 60.8% with BT-549 breast; -6.62% (active) in the experiment with MDA-MB-435 melanoma. In addition, the growth was -13.3% (active) with SW-620 colon; 0.376% (active) with MCF7 breast; -93% (active) with HCT-116 colon; 14.8% with HCC-2998 colon; -45.2% (active) in the experiment on KM12 colon.

Take `COc1ccc2c(c1)/C(=C\c1c[nH]c3ccc(OC)cc13)C(=O)N2`: the growth with RPMI-8226 leukemia is 36.7%; in the experiment on OVCAR-8 ovarian, 59.7%; in the experiment with OVCAR-5 ovarian, 64.8%; in the experiment with OVCAR-4 ovarian it was 57.6%; in the experiment with SK-OV-3 ovarian it was 52.8%; in the experiment with IGROV1 ovarian it was 41.7%. Also, the growth is 52.6% with OVCAR-3 ovarian; 46.9% in the experiment with HS 578T breast; 28.1% in the experiment on NCI/ADR-RES ovarian; 49.7% in the experiment with T-47D breast; 57.7% in the experiment on BT-549 breast; -11.5% (active) in the experiment on MDA-MB-435 melanoma. In addition, the growth is 15.1% in the experiment with SW-620 colon; 29.6% in the experiment with MCF7 breast; 30.1% with HCT-116 colon; 49.4% in the experiment on HCC-2998 colon; 10.1% in the experiment on KM12 colon.

With `COc1ccc([N+](=O)[O-])c(C(=O)O)c1`, the growth in the experiment with RPMI-8226 leukemia is 110%; in the experiment with OVCAR-8 ovarian, 101%; in the experiment with OVCAR-5 ovarian, 102%; with OVCAR-4 ovarian, 102%; with SK-OV-3 ovarian, 99.1%; in the experiment with IGROV1 ovarian it was 108%. The growth in the experiment with OVCAR-3 ovarian is 102%; in the experiment with HS 578T breast, 98.1%; in the experiment with NCI/ADR-RES ovarian, 110%; in the experiment on T-47D breast, 93.3%; with BT-549 breast, 102%; in the experiment with MDA-MB-435 melanoma, 97.9%. The growth with SW-620 colon is 101%; in the experiment with MCF7 breast it was 93.8%; in the experiment on HCT-116 colon it was 103%; in the experiment on HCC-2998 colon, 106%; in the experiment with KM12 colon, 100%.

Take `O=C(Nc1cccc(Cl)c1)Nc1nccs1`: the growth in the experiment on RPMI-8226 leukemia was 91.1%; in the experiment on OVCAR-8 ovarian, 97.9%; in the experiment with OVCAR-5 ovarian it was 109%; in the experiment with OVCAR-4 ovarian, 90.6%; in the experiment on SK-OV-3 ovarian, 100%; with IGROV1 ovarian, 97.5%. The growth is 114% with OVCAR-3 ovarian; 115% in the experiment with HS 578T breast; 91% with NCI/ADR-RES ovarian; 73% in the experiment with T-47D breast; 90.1% with BT-549 breast; 62% in the experiment with MDA-MB-435 melanoma. The growth is 103% in the experiment with SW-620 colon; 57.8% in the experiment on MCF7 breast; 94% with HCT-116 colon; 89.7% in the experiment on HCC-2998 colon; 81.2% with KM12 colon.

Consider `Cn1c([N+](=O)[O-])cnc1/C=C1\Oc2ccc(Cl)cc2C1=O`, for which the growth in the experiment with RPMI-8226 leukemia is 0.916% (active); in the experiment with OVCAR-8 ovarian, -17.3% (active); in the experiment with OVCAR-5 ovarian it was -20.4% (active); with OVCAR-4 ovarian, -4.09% (active); in the experiment on SK-OV-3 ovarian, -10.2% (active); with IGROV1 ovarian, -19.3% (active). Besides, the growth is -26.8% (active) with OVCAR-3 ovarian; -24.1% (active) with HS 578T breast; 2.61% (active) with NCI/ADR-RES ovarian; 78.1% in the experiment with T-47D breast; -35.7% (active) with BT-549 breast; -62.7% (active) in the experiment on MDA-MB-435 melanoma. The growth in the experiment with SW-620 colon was -61.6% (active); with MCF7 breast, 1.32% (active); in the experiment on HCT-116 colon, -46.6% (active); with HCC-2998 colon, -58.6% (active); in the experiment with KM12 colon it was -37% (active).

`C/C(N)=C(\C#N)C(=O)c1ccccc1`: the growth in the experiment with RPMI-8226 leukemia is 99.2%; in the experiment on OVCAR-8 ovarian, 103%; in the experiment with OVCAR-5 ovarian, 97.9%; with OVCAR-4 ovarian, 104%; in the experiment with SK-OV-3 ovarian, 99.5%; in the experiment with IGROV1 ovarian, 101%. The growth with OVCAR-3 ovarian is 112%; in the experiment on HS 578T breast, 111%; in the experiment with NCI/ADR-RES ovarian it was 105%; in the experiment on T-47D breast it was 94.1%; in the experiment on BT-549 breast, 113%; with MDA-MB-435 melanoma, 100%. Moreover, the growth in the experiment with SW-620 colon was 106%; in the experiment on MCF7 breast it was 96.6%; in the experiment with HCT-116 colon, 102%; in the experiment with HCC-2998 colon, 102%; in the experiment with KM12 colon it was 107%.

Regarding `O=C(Nc1cccc(Br)c1)c1cc(=O)[nH]c2ccccc12`, the growth in the experiment on RPMI-8226 leukemia was 80.2%; in the experiment on OVCAR-8 ovarian it was 92.9%; in the experiment with OVCAR-5 ovarian it was 90.8%; in the experiment on OVCAR-4 ovarian, 97.6%; in the experiment with SK-OV-3 ovarian, 97.7%; in the experiment with IGROV1 ovarian, 17.9%. Also, the growth was 92.4% in the experiment with OVCAR-3 ovarian; 105% in the experiment with HS 578T breast; 88.6% in the experiment on NCI/ADR-RES ovarian; 92.1% in the experiment with T-47D breast; 82.1% in the experiment on BT-549 breast; 101% in the experiment with MDA-MB-435 melanoma. In addition, the growth with SW-620 colon is 102%; in the experiment with MCF7 breast, 84%; in the experiment with HCT-116 colon, 109%; in the experiment on HCC-2998 colon it was 104%; in the experiment with KM12 colon, 101%.

`CCOC(=O)N/N=C\C(C)=N\NC(=O)OCC`: the growth with RPMI-8226 leukemia is 98.8%; with OVCAR-8 ovarian, 99%; with OVCAR-5 ovarian, 100%; in the experiment on OVCAR-4 ovarian, 102%; in the experiment on SK-OV-3 ovarian, 98.7%; in the experiment on IGROV1 ovarian it was 108%. Besides, the growth in the experiment on OVCAR-3 ovarian was 106%; with HS 578T breast it was 115%; with NCI/ADR-RES ovarian, 97.9%; with T-47D breast, 99.9%; in the experiment on BT-549 breast, 99.8%; in the experiment on MDA-MB-435 melanoma it was 88.8%. The growth in the experiment with SW-620 colon was 99%; in the experiment with MCF7 breast it was 99.5%; with HCT-116 colon it was 104%; in the experiment on HCC-2998 colon, 111%; with KM12 colon, 102%.

As for `CN(C)CCN=c1nc2c(c(N)n1-c1ccccc1)c(=S)n(-c1ccccc1)c(=S)n2-c1ccccc1`, the growth in the experiment with RPMI-8226 leukemia is -4.61% (active); in the experiment with OVCAR-8 ovarian, 33.6%; with OVCAR-5 ovarian, 63.1%; in the experiment on OVCAR-4 ovarian it was 41.7%; in the experiment with SK-OV-3 ovarian, 76.3%; in the experiment with IGROV1 ovarian, 36.3%. For the same compound, the growth was -48.7% (active) with OVCAR-3 ovarian; 12.3% with HS 578T breast; 58.7% in the experiment on NCI/ADR-RES ovarian; -19.4% (active) with T-47D breast; 4.45% (active) in the experiment with BT-549 breast; -64.5% (active) in the experiment on MDA-MB-435 melanoma. For the same compound, the growth was -59.1% (active) in the experiment with SW-620 colon; 17.9% with MCF7 breast; -22.1% (active) in the experiment on HCT-116 colon; -39.6% (active) with HCC-2998 colon; 0.204% (active) with KM12 colon.

As to `CSC1=NCCCC1`, the growth was 106% in the experiment with RPMI-8226 leukemia; 106% in the experiment on OVCAR-8 ovarian; 112% with OVCAR-5 ovarian; 105% with OVCAR-4 ovarian; 108% in the experiment with SK-OV-3 ovarian; 108% in the experiment with IGROV1 ovarian. Further, the growth is 110% in the experiment on OVCAR-3 ovarian; 116% in the experiment on HS 578T breast; 118% in the experiment on NCI/ADR-RES ovarian; 107% in the experiment on T-47D breast; 108% in the experiment on BT-549 breast; 108% with MDA-MB-435 melanoma. The growth in the experiment with SW-620 colon is 114%; in the experiment on MCF7 breast, 97.8%; in the experiment with HCT-116 colon, 109%; in the experiment on HCC-2998 colon, 115%; with KM12 colon it was 113%.
